Results on 40 compounds are retold here after PubChem BioAssay (NCI).

Each structure is given as a SMILES string. Several values for one entry are separate records, joined by “and”; a condition that tells them apart may be missing. Identical values can stand only once. Compounds without any hit were thinned out: in the full panel of roughly 83,000, 20% have a hit.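 For each line, cells grew in 96-well plates with the test compound present at a single concentration for 48 hours.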 Activity calls are given as the source filed them. Rule for the calls: active = growth percent below 10; inactive = the rest.

The assay relates to MDA-MB-468 breast. The assay can be described thus: NCI-60 one-dose screen, 48 h (100 = growth as untreated, 0 = no growth, -100 = all killed). To be noted: 10 µM unless noted.
Regarding `C=CCn1cc(C=C2C(=O)N(C)C(=O)N(C)C2=O)c2ccccc21`, the growth is -35.5% (active).

Take `CCCCCCCOC(C(=O)OCCN(CC)CC)(c1ccccc1)c1ccccc1`: the growth was 79.7% (inactive). The result for `C=CCc1ccc(OC(=O)Cc2ccccc2)c(OC)c1` reads 100% (inactive). The result for `COc1ccc(/C=C\c2cc(OC)c(OC)c(OC)c2)cc1OCC(=O)Nc1nc2ccc(OC(F)(F)F)cc2s1` reads -22.1% (active); that for `CCCCn1cc(C(=O)/C(C#N)=C/c2cc3ccccc3nc2Cl)c2cc(OC)ccc21`, 104% (inactive). The same measure for `CC[C@H](C)[C@@H]([C@@H](CC(=O)N1CCC[C@H]1[C@H](OC)[C@@H](C)C(=O)N[C@H](C)[C@@H](O)c1ccccc1)OC)N(C)C(=O)[C@@H](NC(=O)[C@@H](NC)C(C)C)C(C)C`: 37% (inactive); for `CCCC(C)SP(=S)(SC(C)CCC)SC(C)CCC` (stereo not given): -25.4% (active); for `CNC(=O)Oc1cccc(OC)c1`: 106% (inactive). Regarding `NC(=O)CNc1ccc([As]=[As]c2ccc(NCC(N)=O)cc2)cc1` (stereo not given), the growth is -6.99% (active). The same measure for `O=[N+]([O-])c1cc(Cl)c(Cl)c([N+](=O)[O-])c1Cl`: 9.01% (active). The same measure for `C[C@]12C[C@H](c3ccoc3)OC(=O)[C@H]1CC[C@@]1(C)[C@@H]2[C@H]2C=C[C@]1(O)C(=O)O2`: 105% (inactive). The result for `CCCC1CCCCC12C(=O)NC(=O)NC2=O` (stereo not given) reads 113% (inactive); that for `NC(Cc1ccccc1)c1ccccc1` (stereo not given), 107% (inactive) and 105% (inactive). For `CC(C)N=C(NC(C)C)N1CC1`, the growth is 118% (inactive). Turning to `CC1(C)N=C(N)N=C(N)N1c1ccc(CCC(=O)Nc2ccc(S(=O)(=O)F)cc2)cc1`, the growth was 46.3% (inactive). The result for `N#CC(C#N)=C(C#N)C#N` reads 102% (inactive); that for `NC1CC2CCCCC2CC1(O)c1ccccc1` (stereo not given), 98.2% (inactive). The same measure for `CC(=O)O[C@H]1C(=O)[C@@]2(C)[C@H]([C@H](OC(=O)c3ccccc3)[C@]3(O)C[C@H](OC(=O)[C@H](OC(=O)OCC4COC(C)(C)O4)[C@@H](NC(=O)c4ccccc4)c4ccccc4)C(C)=C1C3(C)C)[C@]1(OC(C)=O)CO[C@@H]1C[C@@H]2O` (stereo not given in full): 2.65% (active).

On to `Nc1ccc(P(=O)(O)O)cc1`, for which the growth was 104% (inactive) and 92.6% (inactive).

On to `CCCCCC1(CCBr)C(=O)NC(=O)NC1=O`, for which the growth was 103% (inactive). For `COc1cc(/C=C\[N+](=O)[O-])ccc1O`, the growth is 4.87% (active) and 65.1% (inactive).

With `CCC[CH2][Sn]([CH2]CCC)([CH2]CCC)[O]C(=O)c1ccc(Cl)cc1Cl`, the growth is -80.7% (active). Turning to `Cc1c2cc(Cl)c3ccccc3c2c[n+]2ccccc12`, the growth was -71.5% (active).

For the compound `COC1[C@@H]2C[C@H]3C(C)(C)O[C@@](C/C=C(/C)C(=O)O)(C2=O)[C@]32Oc3c(CC=C(C)C)c4c(c(O)c3C(=O)[C@H]12)C=CC(C)(C)O4` (stereo not given in full), the growth is -65.2% (active). The same measure for `CCCOC(=O)N[C@H]1CCc2c(Br)c(OC)c(OC)c(OC)c2-c2ccc(SC)c(=O)cc21`: -14.2% (active); for `Cc1cc(CCl)c(C)cc1CCl`: -59.9% (active); for `CCC(/C=C(C)/C=C/C(=O)c1c(O)c(-c2ccc(O)cc2)c[nH]c1=O)CO` (stereo not given): 98.5% (inactive). The same measure for `COc1cc(C)c(-c2ccc(OC)c(=O)cc2C)c(OC)c1OC`: 33.8% (inactive) and 77.1% (inactive); for `NC(Cc1ccc2c(c1)OCO2)c1ccc2c(c1)OCO2` (stereo not given): 96% (inactive).

Regarding `C[N+]12CN3CN(CN(C3)C1)C2`, the growth is 119% (inactive).

Regarding `O=C(NCCN1CC1)C(=O)NCCN1CC1`, the growth was 81.3% (inactive). The same measure for `C1CNC2CCCC2C1` (stereo not given): 97.4% (inactive); for `Cc1cc(C)cc(Nc2nc3c(s2)CC[C@@]2(C)C3=CC[C@@H]3[C@@H]2CC[C@]2(C)C(=O)CC[C@@H]32)c1`: 57.9% (inactive). The result for `CN1CCC2(CC1)C(C#N)C(=O)NC(=O)C2C#N` (stereo not given) reads 102% (inactive); that for `CCCCCCCC[N+](C)(CCCCCCCC)CCCCCCCC`, -90.1% (active). The same measure for `CC[C@]12C=CCN3CC[C@@]4(c5ccc(OC)cc5N(C)[C@H]4[C@@](O)(C(=O)OC)[C@@H]1OC(=O)CCCC[P+](c1ccccc1)(c1ccccc1)c1ccccc1)[C@@H]32`: -63.9% (active); for `CC(=O)Nc1ccc(C=C2C(=O)NC(=O)NC2=O)cc1`: 115% (inactive). As to `O=C1OCCC1Br` (stereo not given), the growth is 106% (inactive). Regarding `CCCCn1c(=O)c(C(=O)NCc2ccccc2Cl)c(O)c2ccccc21`, the growth was 70.6% (inactive).

As to `COc1ccc2c(c1)c(C1(O)CC(CSC#N)OC1=O)cn2C(=O)c1ccc(Cl)cc1` (stereo not given), the growth is 109% (inactive).
